High-throughput results from PubChem BioAssay.
This is a sample that favours compounds with a hit; in the whole collection about 0.9% have one here.
CDC25B CDK2 inh: human CDC25B-CDK2/CyclinA binding inhibition; P30305+P24941; HTRF CDC25B-CDK2/CyclinA binding, anti-His/anti-Flag; active compounds read high; z-score (test concentration not listed); 94,000 tested, 0.72% active; AID 1259370; in the data active = z-score above about 3.2
HIV TAR-Tat: HIV-1 TAR-Tat binding disruption. HIV-1 TAR RNA, Tat peptide displacement FRET; active compounds read high. z-score (no concentration beside the values). 100,000 tested, 0.6% active. AID 1259389; active = z-score of 3 or more in at least 2 runs
* hit, by the source's call; . = no result given; ! = repeats disagree.

SMILES	CDC25B CDK2 inh	HIV TAR-Tat
COc1cc2c(cc1O)C[C@H]1c3c(cc(O)c(OC)c3-2)CCN1C	.	13*
CC(=O)OC12CCC(=O)C=C1CCC1C3CCC(=O)C3(C)CCC12 (configuration not stated)	-0.93	.
CCCCCn1c(N)c(C(=O)OC)c2nc3ccccc3nc21	1.8	0.97
NCCc1c[nH]c2ccccc12	-0.02	0.19
CC1(C)C2C[C@@H](O)[C@]3(C)C(CC[C@@]4(C)[C@H](c5ccoc5)OC(=O)[C@H]5O[C@]543)[C@@]2(C)[C@@H](O)C[C@H]1O (some centres not stated)	.	3.5
CO/N=[N+](\[O-])C(CN(CCN(CC(/[N+]([O-])=N/OC)/[N+]([O-])=N\OC)[N+](=O)[O-])[N+](=O)[O-])/[N+]([O-])=N/OC (configuration not stated)	-2.4	.
CC(=O)O[C@@H]1CC[C@]2(C)C3CC[C@]4(C)C(=O)CCC4C3CC[C@H]2C1 (some centres not stated)	.	1.8
c1ccc2c(c1)[nH]c1cnccc12	.	3.3
CC(N)[C@H](O)c1ccc(O)c(O)c1 (some centres not stated)	-3.3	.
CCOc1cc(C2SCC(=O)Nc3c2c(C)nn3-c2nc3ccccc3s2)ccc1O (configuration not stated)	-1.1	0.69
COc1cc2c3c(c1O)-c1c(cccc1OC)CC3N(C)CC2 (configuration not stated)	-0.03	-11
Fc1cccc(CNCCc2c[nH]c3ccccc23)c1	8*	0.87
CCc1ccc(CNCCc2c[nH]c3ccccc23)cc1	-0.73	0.71
Cn1cnc(-n2oo2)c1C(=O)O	-1.3	.
CN1CSC2=C(C#N)C(c3cccc(Br)c3)CC(=O)N2C1 (configuration not stated)	5.2*	0.16
CCOC(=O)C12C(=O)Oc3ccc(Br)cc3C1C2(CC)C(=O)c1ccccc1 (configuration not stated)	15*	0.21
C=CC[N+]12CN3CN(CN(C3)C1)C2	4.3*	.
COc1ccc(CC2NCCc3cc(OC)c(OC)cc32)cc1OC (configuration not stated)	-0.3	37*
COC(=O)C1=C(N)Oc2c(c(=O)oc3ccccc23)C1c1cccnc1 (configuration not stated)	-1.1	.
O=c1c2ccccc2nc(/C=C/c2ccc([N+](=O)[O-])o2)n1-c1ccccc1Cl	-3.1	-8.4
NC(Cc1cc(O)c(O)cc1O)C(=O)O (configuration not stated)	20*	.
C#C[C@]1(O)CCC2C3CC[C@H]4C[C@H](O)CCC4(C)C3CCC21C (some centres not stated)	-0.9	.
CNCCc1c[nH]c2ccccc12	-0.91	.
CC(C)N1C(=O)c2ccccc2NS1(=O)=O	-0.88	-1.3
c1ccc2sc(C3CCNCC3)nc2c1	.	2
SMILES	CDC25B CDK2 inh	HIV TAR-Tat
COC(=O)c1ccc(-c2ccc(C(=O)OC)cc2)cc1	-1.8	.
C[C@H]1CC[C@@H]2[C@@H](C)[C@H]3[C@H](C[C@H]4[C@@H]5CC=C6C[C@@H](O[C@@H]7O[C@H](CO)[C@H](O)[C@H](O[C@@H]8O[C@H](CO)[C@@H](O)[C@H](O)[C@H]8O)[C@H]7O[C@H]7O[C@@H](C)[C@H](O)[C@@H](O)[C@H]7O)CC[C@]6(C)[C@H]5CC[C@]34C)N2C1	.	2.9
COc1ccc2c(c1)N1C3C2[C@H](O)[C@@]2(O)C(=O)N4CCC[C@H]4C(=O)N2[C@H]3CC(C)(C)OO[C@H]1C=C(C)C (some centres not stated)	.	-0.38
CN1CCc2nc(SCc3cccnc3)c(C#N)cc2C1	19*	-2.5
Fc1ccccc1CNCCc1c[nH]c2ccccc12	2.3	0.3
N#CC1=C(N)Oc2c(c(=O)oc3ccccc23)C1c1cccc(Br)c1 (configuration not stated)	-2	.
COc1ccc(CCNC2(C#N)CCCCC2)cc1OC	-0.88	.
NNC(=O)c1ccc(O)cc1	-1.7	.
CCOP(=O)(OCC)SCc1ccccc1	-0.28	.
Cc1cc2c(C(C)C)c(O)c(O)c(C=O)c2c(O)c1-c1c(C)cc2c(C(C)C)c(O)c(O)c(C=O)c2c1O	-0.45	26*!
Nc1c(C(=O)NCc2ccccc2)c2nc3ccccc3nc2n1Cc1ccco1	12*	-4.3
Fc1ccc(CNCCc2c[nH]c3ccccc23)cc1F	16*	-0.12
O=C(Nc1ccccc1)Nc1cnns1	20*	-0.51
COC(=O)c1sc2nc3c(cc2c1N)CN(C)CC3	0.56	-0.26
CC12CCC3C(CC=C4CC(O)CCC43CO)C1CCC2OC(=O)c1ccccc1 (configuration not stated)	0.83	.
CN(C)[C@@H]1C(=O)C(C(N)=O)=C(O)[C@@]2(O)C(=O)C3=C(O)c4c(O)ccc(Cl)c4[C@@](C)(O)[C@H]3C[C@@H]12	.	12*
NC(N)=N/N=C/c1ccc(/C=N/N=C(N)N)cc1	7.6*	.
CCC1(C(=O)c2ccc(Cl)cc2)C2c3cc(Br)ccc3OC(=O)C21C(=O)OC (configuration not stated)	1.8	0.26
COc1cc2c(cc1O)C(C)NCC2 (configuration not stated)	.	0.43
CN1CCc2cc(O)cc3c2[C@H]1Cc1ccc(O)c(O)c1-3	-0.62	.
CNCCc1c[nH]c2ccc(O)cc12	9.8*	.
O=C1CC(c2cccnc2)Nc2ccc3ccccc3c21 (configuration not stated)	-1.6	2.3
Cc1nccc2c1[nH]c1ccccc12	-1.2	19*
